Values joined by “and” are separate entries in the source; they are usually repeats but may differ in a detail not shown here. Identical values can stand only once. Records with an inconclusive call do not appear. Entries that show only a call come without a potency. Values without a mark were called inactive. Active and inactive are the calls of the source. Unless noted, the call rests on the fitted dose curve; in most records, active means well fitted curve in the direction sought with a large enough effect; inconclusive means small, poorly fitted or top-dose-only effect, or another doubt; inactive means no such curve, though single readings can be large; an effect the other way counts as inactive or inconclusive.
Experiments:
[1] = biological target: Cellular tumor antigen p53 (Homo sapiens) (UniProt P04637); assay: Primary qHTS for small molecule compounds that upregulate eGFP-tagged delta133p53alpha (in N-terminal) cells. (AID 2060322); settings: NCI-H358 eGFP-delta133p53alpha fluorescence, 24 h; activation: hits give high values; further: nearly all actives have a fitted effect of over 75% in size; further: potency means the concentration at half of the fitted maximal effect;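 on activation: cells pre-induced with doxycycline then dosed without doxycycline; series mostly up to about 56 µM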
Chain of Cellular tumor antigen p53 (Homo sapiens) (P04637 whole entry, looked up, the tested form may be a part): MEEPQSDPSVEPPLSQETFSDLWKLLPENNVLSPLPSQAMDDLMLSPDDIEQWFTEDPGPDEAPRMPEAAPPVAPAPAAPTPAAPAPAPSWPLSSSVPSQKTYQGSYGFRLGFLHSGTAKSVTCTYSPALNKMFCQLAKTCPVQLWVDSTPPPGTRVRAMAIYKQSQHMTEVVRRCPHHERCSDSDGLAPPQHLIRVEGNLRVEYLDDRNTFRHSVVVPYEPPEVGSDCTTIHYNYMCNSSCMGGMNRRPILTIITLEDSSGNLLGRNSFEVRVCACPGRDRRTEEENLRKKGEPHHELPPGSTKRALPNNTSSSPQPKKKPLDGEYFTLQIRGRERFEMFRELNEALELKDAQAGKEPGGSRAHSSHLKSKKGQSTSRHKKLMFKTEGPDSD
Outline: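 NCI-H358 cells pre-induced 24 h with 10 ng/ml doxycycline for eGFP-delta133p53alpha, plated dox-free and exposed 24 h at 37C to titrated compounds. Fixed, Hoechst-stained; gated GFP peak intensity by laser scanning cytometry, normalized to DMSO (0%) and 57.5 uM 5-azacytidine (100%).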

[2] = biological target: Cellular tumor antigen p53 (Homo sapiens) (UniProt P04637); assay: Primary qHTS for small molecule compounds that upregulate eGFP-tagged delta133p53alpha (in C-terminal) cells. (AID 2060324); further: potency means the concentration at half of the fitted maximal effect
Outline: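 Doxycycline (100 ng/ml, 24 h) first induced the eGFP fusion in NCI-H358 C-terminal-tag cells. Washed-out cells then received titrated compounds for 24 h at 37 °C before paraformaldehyde fixation, Hoechst staining and cytometric GFP quantification.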

[3] = biological target: Aldehyde dehydrogenase, mitochondrial (Homo sapiens) (UniProt P05091); assay: qHTS for Inhibitors of the Aldehyde Dehydrogenase Family (ALDH2) Validation screens (AID 2061302; active means well fitted inhibition curve with a large enough effect; title and protocol of this record describe different tests)
[4] = biological target: Retinaldehyde dehydrogenase 3 (Homo sapiens) (UniProt P47895); assay: qHTS for Inhibitors of the Aldehyde Dehydrogenase Family (ALDH1A3) Validation screen (AID 2061312); further: nearly all actives have a fitted effect of over 45% in size
[5] = BET inhibitor-based combinations targeting novel dependencies in MECOM-rearranged (r) AML: SET-2 cell line (AID 2202231); settings: SET-2 AML cells viability, CellTiter-Glo luminescence, 48 h; viability: hits give low values, concentration not given here; further: nearly all actives have a fitted effect of over 35% in size; further: potency means the concentration at half of the fitted maximal effect
Outline: (§1)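 AML cell lines seeded at 500 cells/well, treated with 11-point dose curves for 48 h. Viability by CellTiter-Glo luminescence, normalised to DMSO and empty wells; activity expressed as AUC and per-cell-line Z-transformed AUC.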

[6] = BET inhibitor-based combinations targeting novel dependencies in MECOM-rearranged (r) AML: OCI-AML3 cell line (AID 2202232); settings: Potency: OCI-AML3 viability; further: nearly all actives have a fitted effect of over 35% in size; further: potency means the concentration at half of the fitted maximal effect
Outline: as §1

[7] = BET inhibitor-based combinations targeting novel dependencies in MECOM-rearranged (r) AML: MV-4-11 cell line (AID 2202233); further: nearly all actives have a fitted effect of over 45% in size; further: potency means the concentration at half of the fitted maximal effect
Outline: (§2)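 Cells at 500/well were exposed for 48 hr to MIPE v5.0 drugs as 11-point dose curves. Viability was read by CellTiter-Glo luminescence and normalized to DMSO and empty-well controls. Activity was expressed as AUC and per-cell-line Z-AUC.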

[8] = BET inhibitor-based combinations targeting novel dependencies in MECOM-rearranged (r) AML: HNT-34 cell line (AID 2202234); further: nearly all actives have a fitted effect of over 35% in size; further: potency means the concentration at half of the fitted maximal effect
Outline: as §2

[9] = BET inhibitor-based combinations targeting novel dependencies in MECOM-rearranged (r) AML: UCSD-AML1 cell line (AID 2202235); further: nearly all actives have a fitted effect of over 40% in size; further: potency means the concentration at half of the fitted maximal effect
Outline: as §2

[10] = BET inhibitor-based combinations targeting novel dependencies in MECOM-rearranged (r) AML: AML-191 cell line (AID 2202236; further: nearly all actives have a fitted effect of over 35% in size; further: potency means the concentration at half of the fitted maximal effect)
Outline: as §1

[11] = BET inhibitor-based combinations targeting novel dependencies in MECOM-rearranged (r) AML: AML-194 cell line (AID 2202237; further: nearly all actives have a fitted effect of over 40% in size; further: potency means the concentration at half of the fitted maximal effect)
Outline: as §1

Structure (SMILES) | activation [1] | Potency [2] | Potency [3] | Potency [4] | viability [5] | Potency [6] | Potency [7] | Potency [8] | Potency [9] | Potency [10] | Potency [11] | Potency [5] | Potency [1]
CN(C)c1nc(N(C)C)nc(N(C)C)n1 | -31.8% and -1.51% and -37.1% | inactive | inactive | inactive | 111% | inactive | inactive | inactive | inactive | inactive | inactive | – | –
CCOC(=O)C(C)(C)Oc1ccc(Cl)cc1 | 14.3% and -37.9% and -27.7% | inactive | inactive | inactive | 112% | inactive | inactive | inactive | inactive | inactive | inactive | – | –
NC(=O)c1ncn([C@@H]2O[C@H](CO)[C@@H](O)[C@H]2O)c1O | -26.8% and 40.7% | inactive | inactive | inactive | 109% and 121% | inactive | – | inactive | inactive | inactive | inactive | – | –
O=c1c(O)c(-c2ccc(O)cc2O)oc2cc(O)cc(O)c12 | 15.3% and -27.9% | inactive | inactive | inactive | 122% | inactive | – | inactive | – | inactive | inactive | – | –
CCCN(CCC)C(=O)C(CCC(=O)O)NC(=O)c1ccccc1 (configuration not stated) | -4.18% and 0.787% | inactive | inactive | inactive | 109% | inactive | inactive | inactive | – | inactive | inactive | – | –
CC1COc2c(N3CCN(C)CC3)c(F)cc3c(=O)c(C(=O)O)cn1c23 (configuration not stated) | 11.7% and -7% and 13.8% | inactive | inactive | inactive | 102% | – | inactive | inactive | – | inactive | inactive | – | –
COc1cccc(-c2cc(=O)c3ccccc3o2)c1N | 10.5% and -44.6% | inactive | inactive | inactive | 100% | – | 20.9 µM (active) | – | – | 14.8 µM (active) | – | – | –
O=c1c(-c2ccc(O)cc2)coc2cc(O)cc(O)c12 | -2.22% and -24.3% and -49.4% | inactive | inactive | inactive | – | – | 34 µM (active) | 21.5 µM (active) | – | 42.8 µM (active) | – | 42.8 µM (active) | –
O=C(CCc1ccc(O)cc1)c1c(O)cc(O)cc1O | 27.3% and 7.98% | inactive | inactive | inactive | 105% | – | – | – | – | – | inactive | – | –
Nc1c2c(nc3ccccc13)CCCC2 | -15.6% and 9.21% and -7.03% | inactive | inactive | inactive | 102% | – | – | – | – | inactive | – | – | –
CCCCNc1cc(C(=O)O)cc(S(N)(=O)=O)c1Oc1ccccc1 | 1.67% and 7.38% and -16.3% | inactive | inactive | inactive | 115% | inactive | inactive | inactive | – | inactive | inactive | – | –
C[C@@H](c1ncncc1F)[C@](O)(Cn1cncn1)c1ccc(F)cc1F | -3.85% and -2.78% | inactive | inactive | inactive | 105% | inactive | – | inactive | inactive | inactive | inactive | – | –
NCCc1ccc(O)c(O)c1 | -4.36% and 11.8% | inactive | inactive | inactive | 112% | – | 18.6 µM (active) | – | inactive | inactive | inactive | – | –
CC(C[N+](C)(C)C)OC(N)=O (configuration not stated) | -5.86% and -4.18% and -40.2% | inactive | inactive | inactive | 116% | – | inactive | inactive | – | inactive | inactive | – | –
CCOC(=O)C(C)Oc1cccc2c(=O)n(CC(=O)Nc3ccc4c(c3)OCCO4)ccc12 (configuration not stated) | -0.568% and 16.2% | inactive | inactive | inactive | 114% | 3.72 µM (active) | 3.32 µM (active) | inactive | – | inactive | inactive | – | –
CCOC(=O)C1=C(O)C(=O)N(Cc2ccccc2)C1 | -27.1% | inactive | inactive | inactive | 93.1% | inactive | – | inactive | inactive | inactive | inactive | – | –
CC12CC3CC(C)(C1)CC(N)(C3)C2 | -20.9% and 13.4% and -0.343% | inactive | inactive | inactive | 110% | inactive | inactive | inactive | – | inactive | inactive | – | –
Cn1cnc([N+](=O)[O-])c1Sc1ncnc2nc[nH]c12 | -10% | inactive | inactive | inactive | – | – | – | – | inactive | – | 0.468 µM (active) | 1.66 µM (active) | –

Structure (SMILES) | activation [1] | Potency [2] | Potency [3] | Potency [4] | viability [5] | Potency [6] | Potency [7] | Potency [8] | Potency [9] | Potency [10] | Potency [11] | Potency [5] | Potency [1]
O=C1N(c2ccccc2)c2ccccc2C1(Cc1ccncc1)Cc1ccncc1 | 10.9% and -8.78% and -29% | inactive | inactive | inactive | 104% | inactive | inactive | – | inactive | inactive | inactive | – | –
Cc1cccc(-c2[nH]ncc2-c2ccc3ncccc3n2)n1 | 39.6% and -70.9% | inactive | inactive | inactive | 105% | inactive | inactive | 20.9 µM (active) | – | inactive | inactive | – | –
Cc1cc(C)c(/C=C2\C(=O)Nc3ccccc32)[nH]1 | -35.1% | 30.1 µM (active) | inactive | inactive | 96.4% | – | 0.742 µM (active) | 0.296 µM (active) | inactive | 11.8 µM (active) | inactive | – | –
CCN(CC)CCNC(=O)c1c(C)[nH]c(/C=C2\C(=O)Nc3ccc(F)cc32)c1C | – | 6.75 µM (active) | inactive | inactive | – | – | 0.0468 µM (active) | 1.86 µM (active) | 3.72 µM (active) | 3.72 µM (active) | 4.68 µM (active) | 16.6 µM (active) | 4.9 µM (active) and 26.9 µM (active)
Nc1ncn([C@@H]2O[C@H](CO)[C@@H](O)[C@H]2O)c(=O)n1 | – | 21.3 µM (active) | inactive | inactive | – | 5.9 µM (active) | 3.32 µM (active) | 4.68 µM (active) | – | 5.25 µM (active) | 16.6 µM (active) | 1.05 µM (active) | 1.69 µM (active)
NCCCCNCCCN | -3.21% and -16.4% | inactive | inactive | inactive | – | – | 10.5 µM (active) | 23.5 µM (active) | – | – | – | 18.6 µM (active) | –
NC(=O)c1ccc2[nH]ccc2c1 | 3.04% | inactive | inactive | inactive | 107% | inactive | inactive | – | inactive | inactive | inactive | – | –
c1ccc([C@H]2CN3CCSC3=N2)cc1 | 15.3% and -0.374% | inactive | inactive | inactive | 112% | – | inactive | inactive | inactive | inactive | inactive | – | –
NC12CC3CC(CC(C3)C1)C2 | 1.69% and 3.9% | inactive | inactive | inactive | 106% | – | inactive | inactive | inactive | inactive | inactive | – | –
CCOC(=O)c1ncn2c1CN(C)C(=O)c1cc(F)ccc1-2 | -0.975% and -12.6% and 1.77% | inactive | inactive | inactive | 114% | inactive | inactive | inactive | – | inactive | inactive | – | –
COc1ccc(CCN(C)CCCC(C#N)(c2ccc(OC)c(OC)c2)C(C)C)cc1OC (configuration not stated) | -12.4% and 7.69% | inactive | inactive | inactive | 94.7% | – | – | – | 16.6 µM (active) | – | inactive | – | –
CN(CCOc1ccc(NS(C)(=O)=O)cc1)CCc1ccc(NS(C)(=O)=O)cc1 | -5.08% and 6.34% and 4.63% | inactive | inactive | inactive | 110% | inactive | inactive | – | inactive | inactive | inactive | – | –
CC(C)Cc1ccc(C(C)C(=O)O)cc1 (configuration not stated) | 17.5% and 9.01% | inactive | inactive | inactive | 111% | – | inactive | inactive | inactive | inactive | – | – | –
CC(C)(Oc1ccc(C2CC2(Cl)Cl)cc1)C(=O)O (configuration not stated) | -8.47% and 20.1% and -16.4% | inactive | inactive | inactive | 114% | – | inactive | inactive | inactive | inactive | – | – | –
OC(CCN1CCCCC1)(c1ccccc1)C1CC2C=CC1C2 (configuration not stated) | -27.6% and 6.19% and -26.9% | inactive | inactive | inactive | 97.6% | – | 23.5 µM (active) | – | inactive | inactive | inactive | – | –
CS(=O)(=O)Nc1ccc([N+](=O)[O-])cc1Oc1ccccc1 | -3.95% and 5.46% and -33.6% | inactive | inactive | inactive | 107% | – | inactive | inactive | inactive | inactive | inactive | – | –
CNC[C@H](O)c1ccc(O)c(O)c1 | 2.51% and 2.46% and 10.6% | inactive | inactive | inactive | 103% | – | – | inactive | inactive | inactive | inactive | – | –
